High-throughput results: PubChem, The Scripps Research Institute Molecular Screening Center
Shown are actives, neighbours in structure and some others; about 3.5% of the full set was active somewhere.
TEAD-YAP block: TEAD-YAP interaction inhibition, primary screen, TEAD-YAP interaction inhibitor project, luminescence, HEK-TIYL cells. TEAD-Gal4/YAP UAS-luciferase luminescence. inhibition, % at 9.12 µM. 1.4% of 640,000 active. AID 1259422, 2018; in the data active means inhibition above about 32%;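 further: 0% = median of test compound wells and 100% = reference inhibitor wells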
FBW7 act: FBW7 E3 ligase activators, primary screen, biochemical, AlphaScreen, human; F-box/WD repeat-containing protein 7 (Homo sapiens), Q969H0; AlphaScreen FBW7–phospho-cyclin E peptide binding, activator screen; normalized activity (activation), % at 26.1 µM; 0.13% of 650,000 active; in the data active means normalized activity above about 1.9%;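 further: purified mutant Fbw7 with reduced substrate affinity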
MITF inh: MITF inhibitors, primary screen, biochemical, AlphaScreen, human; 0.91% of 650,000 active; AID 1259374, 2018; AlphaScreen MITF homodimerization, bead proximity signal; inhibition, % at 2.6 µM; Microphthalmia-associated transcription factor (Homo sapiens), O75030; in the data active means inhibition above about 50%;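 further: 0% = vehicle wells with protein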
Target sequence (O75030 whole entry, looked up): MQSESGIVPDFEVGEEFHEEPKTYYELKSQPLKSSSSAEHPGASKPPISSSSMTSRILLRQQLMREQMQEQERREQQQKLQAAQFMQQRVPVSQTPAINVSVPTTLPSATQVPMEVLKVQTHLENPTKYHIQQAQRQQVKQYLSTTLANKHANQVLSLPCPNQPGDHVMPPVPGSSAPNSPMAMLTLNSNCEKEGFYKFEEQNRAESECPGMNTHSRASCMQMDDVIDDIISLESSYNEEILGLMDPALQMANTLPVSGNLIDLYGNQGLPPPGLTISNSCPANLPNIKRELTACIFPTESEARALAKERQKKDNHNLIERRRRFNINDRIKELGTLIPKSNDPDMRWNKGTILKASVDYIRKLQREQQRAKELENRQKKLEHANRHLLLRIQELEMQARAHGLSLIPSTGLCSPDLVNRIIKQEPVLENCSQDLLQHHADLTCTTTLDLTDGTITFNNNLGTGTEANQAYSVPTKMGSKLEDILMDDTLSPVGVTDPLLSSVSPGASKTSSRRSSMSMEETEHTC
GPR151 ag: activators of human GPR151, primary screen, cell-based, PathHunter beta-arrestin, luminescence; G-protein coupled receptor 151 (Homo sapiens), Q8TDV0; activation, % at 11.2 µM; 1% of 650,000 active; AID 1508602, 2020; PathHunter beta-arrestin GPR151 cells; in the data active means activation above about 4.9%;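 further: 0% = median of compound wells and 100% = cells with positive control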
GPR151 conf act: GPR151 activators, triplicate retest, confirmation, cell-based, PathHunter beta-arrestin, luminescence. shares compounds with GPR151 ag. GPR151 PathHunter beta-arrestin cells, 90 min; % of EA-reagent control over plate median. activation, % at 11.2 µM. 6,700 tested, under 10 active. AID 1508609, 2020;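 active means mean percent activation across replicates above the confirmation screen cutoff of 4.91%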
GPR119 ag: GPR119 activators in beta-arrestin cells, counter-screen for GPR151 activator project, cell-based, PathHunter beta-arrestin, luminescence, triplicate | 0.3% of 6,700 active | shares compounds with GPR151 ag | 90 min; 0 = compound-well median, 100 = enzyme-acceptor control | AID 1508611, 2020 | activation, % at 11.2 µM;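 active means mean percent activation in the counterscreen above 29.09%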;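 further: counterscreen on off-target GPR119 to flag nonselective hits from the GPR151 activator screen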
* = called active by the depositor; nt = no result given; ! = not active in a repeat.

SMILES	TEAD-YAP block	FBW7 act	MITF inh	GPR151 ag	GPR151 conf act	GPR119 ag
CCN1CCN(Cc2cc(=O)oc3c(C)c(C)ccc23)CC1	3	0	6	2	nt	nt
CC(C)Oc1ccc(CN2CCCC(CO)(Cc3ccccc3)C2)cc1CO (centres undefined)	2	1	10	5.0*	-1	-7
Cc1cc(NCCN2CCOCC2)nc(-c2cccc(N)c2)n1	2	0	8	1	nt	nt
O=C(O)c1ccccc1Nc1nc(N2CCOCC2)nc(N2CCOCC2)n1	-41	0	-3	9.0*	-1	-13
CC(=O)c1cccc(NC(=O)C(C)NS(=O)(=O)c2ccc(F)cc2)c1 (centres undefined)	-7	0	-4	6.3*	1	5
CN(Cc1nc2ccccc2[nH]1)Cc1nc(CCc2ccccc2)no1	-12	0	9	-2	nt	nt
CC(=O)n1c(SCC(=O)Nc2ccc(C(C)C)cc2)nc2ccccc21	-11	0	-1	6.8*	0	13
CCOC(=O)CSc1ccc(C(=O)N(CC)CC)cc1[N+](=O)[O-]	-1	0	-5	6.8*	0	-7
COc1ccc(C2/C(=C(/O)c3ccccc3)C(=O)C(=O)N2CCCn2ccnc2)c(OC)c1 (centres undefined)	2	0	-21	5.9*	2	-4
COc1ccc(NC(=O)COc2cccc(C)c2)c([N+](=O)[O-])c1	-33	0	21	6.9*	0	11
CCC(Sc1nnc(C)c(=O)[nH]1)C(=O)Nc1ccc(OC(F)(F)F)cc1 (centres undefined)	1	0	14	-1	nt	nt
CN(C)c1ccc(NC2CC(=O)N(c3cccc(Cl)c3)C2=O)cc1 (centres undefined)	4	0	18	0	nt	nt
CC(c1ccccc1)N1C(=O)C2C(C(=O)Nc3ccc(Cl)cc3)C3C=CC2(O3)C1C(=O)NC1CCCCC1 (centres undefined)	4	0	-1	5.2*	0	1
COc1ccc2c(c1)CC(c1nc3cc(-c4ccncc4)ccc3c(=O)[nH]1)CO2 (centres undefined)	-2	0	19	1	nt	nt
COc1ccccc1/C=C/C(=O)OCC(=O)NC(=O)NC12CC3CC(CC(C3)C1)C2	1	0	16	5.5*	1	4
Cc1cccc(-n2c(O)c(/C=N/n3cnnc3)c(=O)[nH]c2=O)c1	-1	0	-2	5.3*	0	-3
O=C(Nc1cccc2ncccc12)c1ccc2c(c1)S(=O)(=O)c1ccccc1C2=O	9	0	12	0	nt	nt
Cc1ccc(C)c(NC(=O)CONc2ncnc3nonc23)c1	-14	0	-4	3	nt	nt
CN(C)c1ccc(/C=C(\C#N)C(=O)OCC(=O)NC(=O)NC2CCCC2)cc1	-8	0	-12	1	nt	nt
COc1ccc(OC)c(-c2cc(Cl)c3c(c2)CC(CNC(=O)C2=NNC(=O)CC2)O3)c1 (centres undefined)	8	0	7	0	nt	nt
CC(=O)Cn1c(=O)c2c(nc3n(-c4ccccc4)c(C)c(C)n23)n(C)c1=O	8	0	11	11*	0	4
O=C(NCc1ccc(Cl)cc1Cl)c1ccccn1	2	0	2	7.8*	0	3
Cc1cc(C(=O)OCC(=O)c2ccc(Cl)c([N+](=O)[O-])c2)c2ccccc2n1	-2	0	-7	0	nt	nt
COc1cc(/C=N\NC(=O)c2c(C)nc3ccc(Cl)cn23)cc(OC)c1OC	5	0	5	0	nt	nt
CCCSc1nnc2c(n1)OC(c1ccc(C)cc1)Nc1ccccc1-2 (centres undefined)	-42	0	4	1	nt	nt
SMILES	TEAD-YAP block	FBW7 act	MITF inh	GPR151 ag	GPR151 conf act	GPR119 ag
CCN(Cc1c(C(=O)OC)nnn1-c1nonc1N)c1ccccc1	-6	0	12	5.1*	-1	-20
Cc1cc(C)c(NC(=O)/C(C#N)=C\c2ccco2)c(C)c1	5	0	-16	6.3*	-1	-1
O=C(CNC1CCCCCC1)Nc1ccccc1N1CCOCC1	4	0	27	1	nt	nt
CN(c1ccc(Br)cc1)S(=O)(=O)c1cc2c(cc1Cl)NC(=O)CO2	1	0	8	2	nt	nt
COc1ccc(-c2nc(NCCN(C(C)C)C(C)C)nc(OC)n2)cn1	-2	0	3	6.1*	0	-5
N#CCSc1nc2ccccc2c(=O)n1Cc1ccc2c(c1)OCO2	-1	0	3	5.1*	0	-1
COc1ccc(-c2nc3ccccc3s2)cc1NC(C)=O	-42	0	7	4.9*	0	-6
COC(=O)C1=C(C)N(c2ccc(C(C)C)cc2)C(=O)/C1=C\c1cc(Br)ccc1OC	-6	0	0	11*	0	7
c1ccc(-c2noc(CCC3CCCC3)n2)cc1	0	0	1	12*	-1	-8
Cc1onc(-c2ccccc2)c1C(=O)Nc1sc2c(c1C#N)CCC(C)C2 (centres undefined)	10	0	11	0	nt	nt
O=C(NCCn1cc(SCC(=O)N2CCN(c3ccccc3)CC2)c2ccccc21)c1ccc(F)cc1	1	0	7	0	nt	nt
Cc1ccccc1CN1CCC(N2CCC(C(=O)N3CCCC3)CC2)CC1	6	0	2	1	nt	nt
CSc1nsc(SC)c1NC(=O)OCC1CCCO1 (centres undefined)	3	0	2	6.6*	0	-2
COc1cccc(/C=C2\SC(N)=NC2=O)c1OS(=O)(=O)c1ccc(Cl)cc1	6	0	-2	-1	nt	nt
COc1ccc(OC)c(C2NC(=O)NC(C)=C2C(=O)OC(C)C)c1 (centres undefined)	-2	0	22	5.1*	0	12
CCOC(=O)N1CCN(C(=O)C2CCN(Cc3ccc(CC)cc3)CC2)CC1	-3	0	42	-2	nt	nt
COc1ccc(Cl)cc1N(CC(=O)Nc1cccc(C(C)=O)c1)S(C)(=O)=O	0	0	7	5.8*	1	-1
O=C(CCCn1cnc(-c2ccccc2)cc1=O)NCCc1csc(-c2ccccc2)n1	18	0	6	9.2*	1	6
C=CCNC(=O)NC(=O)COC(=O)C(CCSC)NC(=O)c1ccccc1OC (centres undefined)	-7	0	-4	1	nt	nt
O=C(NC1CCSC1=O)c1ccccc1Br (centres undefined)	-5	0	-6	-1	nt	nt
